Values joined by “and” are separate entries in the source; they are usually repeats but may differ in a detail not shown here. Identical values can stand only once. Inconclusive results are not listed. The source holds several records for some structures; these can differ, active in one and inactive in another. A number with no mark means an inactive call. Active and inactive are the calls of the source. Unless noted, calls follow the shape of the dose curve; as a rule, active = well fitted curve in the direction sought with a large enough effect; inconclusive = small, poorly fitted or top-dose-only effect, or another doubt; inactive = no such curve, though single readings can be large; an effect the other way counts as inactive or inconclusive.
Assay: qHTS assay for small molecule agonists of the antioxidant response element (ARE) signaling pathway measured by Nrf2-dependant transcriptional activity - cell viability counter screen (AID 720653; active = well fitted curve in the direction sought with a large enough effect in the repeat runs; an effect the other way counts as inactive or inconclusive)
Settings: ARE-bla HepG2 viability, CellTiter-Glo ATP luminescence, 16 h; max response: stronger effect = lower value
Summary of the method: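 ARE-bla HepG2 cells treated with compounds for 16 h at 37C; this counter screen measures viability as intracellular ATP by CellTiter-Glo luminescence after 30 min at room temperature.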
% is scaled to controls: 0 for no effect and ±100 for the full control effect; potency is read from the fitted curve at half-maximal effect.

SMILES	max response	Potency
Oc1ccc2cc(SSc3ccc4cc(O)ccc4c3)ccc2c1	-8.42%	–
Nc1ccc2cc3ccccc3cc2c1	-4.4%	–
CN(C)c1ccc(C2(c3ccc(N(C)C)cc3)OC(=O)c3cc(N(C)C)ccc32)cc1	7.4%	–
CO[C@H]1/C=C/O[C@@]2(C)Oc3c(C)c(O)c4c(O)c(c5c(c4c3C2=O)NC2(CCN(CC(C)C)CC2)N=5)=NC(=O)/C(C)=C\C=C\[C@H](C)[C@H](O)[C@@H](C)[C@@H](O)[C@@H](C)[C@H](OC(C)=O)[C@@H]1C	-17.5%	–
C=C(C)c1ccccc1	-8.93%	–
O=C1OC2(c3cc(Br)c(O)c(Br)c3Oc3c2cc(Br)c(O)c3Br)c2c(Cl)c(Cl)c(Cl)c(Cl)c21	-22.4%	–
c1cc(OCC2CO2)cc(OCC2CO2)c1 (stereo not drawn)	-40% and -11.6%	–
C=CC(=O)OCCOCCOC(=O)C=C	-8.93%	–
C/C=C1\C(=O)C[C@H]2[C@@H]3CCC4=CC(=O)CC[C@]4(C)[C@H]3CC[C@]12C	-11.4%	–
O=C1OC(O)C(C(Cl)Cl)=C1Cl (stereo not drawn)	-27.5%	–
CNc1ccc(O)cc1	-24.5%	–
CC(=O)Nc1ccc(C(=O)CCl)cc1	–	39.8 µM (active)
CCC(C)Nc1ccc(NC(C)CC)cc1 (stereo not drawn)	–	22.4 µM (active)
O=C=Nc1ccc(Cc2ccc(N=C=O)cc2)cc1	-1.3% and -0.206%	–
c1ccc2c(c1)ccc1cc3c(ccc4ccccc43)cc12	-11.9%	–
c1ccc2c(c1)-c1cccc3c1c-2cc1ccccc13	-12.4% and -4.83%	–
O=[N+]([O-])c1cc([N+](=O)[O-])c2ccc(S(=O)(=O)O)cc2c1O	17.2%	–
O=Cc1ccc(Cl)c(Cl)c1	7.11%	–

Assay: qHTS assay for cell viability of HEK293 cells (AID 743288); also: nearly all actives have a fitted effect of over 50% in size
Settings: ATP luminescence (CellTiter-Glo), 18 h; max response: stronger effect = lower value
Summary of the method: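 Total intracellular ATP, measured with a luciferase-coupled reagent, indicates the number of viable HEK293 cells. Exposure to test chemicals lasts 18 h at 37 C in 1,536-well format at 2,000 cells/well.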

SMILES	max response	Potency
Oc1ccc2cc(SSc3ccc4cc(O)ccc4c3)ccc2c1	-14.6%	–
Nc1ccc2cc3ccccc3cc2c1	-16.2%	–
CN(C)c1ccc(C2(c3ccc(N(C)C)cc3)OC(=O)c3cc(N(C)C)ccc32)cc1	-3.92%	–
Cc1cc(Nc2ccc(O)cc2)ccc1N	-27%	–
CO[C@H]1/C=C/O[C@@]2(C)Oc3c(C)c(O)c4c(O)c(c5c(c4c3C2=O)NC2(CCN(CC(C)C)CC2)N=5)=NC(=O)/C(C)=C\C=C\[C@H](C)[C@H](O)[C@@H](C)[C@@H](O)[C@@H](C)[C@H](OC(C)=O)[C@@H]1C	-15.3%	–
Cc1cc(O)c(C(C)(C)C)cc1Sc1cc(C(C)(C)C)c(O)cc1C	–	70.8 µM (active) and 50.1 µM (active)
C=C(C)c1ccccc1	1.22%	–
O=C1OC2(c3cc(Br)c(O)c(Br)c3Oc3c2cc(Br)c(O)c3Br)c2c(Cl)c(Cl)c(Cl)c(Cl)c21	-29.6%	–
c1cc(OCC2CO2)cc(OCC2CO2)c1 (stereo not drawn)	-14.2%	–
ClC1=C(Cl)C(Cl)(Cl)C(Cl)=C1Cl	-13.8%	11.2 µM (active)
O=C1OC(O)C(C(Cl)Cl)=C1Cl (stereo not drawn)	-27.5%	–
CNc1ccc(O)cc1	–	35.5 µM (active)
CC(=O)Nc1ccc(C(=O)CCl)cc1	–	22.4 µM (active) and 25.1 µM (active)
CCC(C)Nc1ccc(NC(C)CC)cc1 (stereo not drawn)	–	28.2 µM (active)
O=C=Nc1ccc(Cc2ccc(N=C=O)cc2)cc1	9.46% and -11.9%	–
c1ccc2c(c1)ccc1cc3c(ccc4ccccc43)cc12	-4.73%	–
c1ccc2c(c1)-c1cccc3c1c-2cc1ccccc13	-13.5% and -14.9%	–
O=[N+]([O-])c1cc([N+](=O)[O-])c2ccc(S(=O)(=O)O)cc2c1O	-2.67%	–
O=Cc1ccc(Cl)c(Cl)c1	-7.75%	–

Source: PubChem BioAssay (NCATS)
